Reference: PubChem BioAssay AID1159580 (chemical genetic matrix, 2015)
Several values for one entry are separate records, joined by “and”; a condition that tells them apart may be missing. Equal values may be shown once. In all, about 5,500 compounds went through this assay and about 2,000 (36%) were called active. Another 18% or so got no clear call; they are omitted. Rule as the data show it: active = normalized growth mostly below about 0.91 (no sharp cut-off); inconclusive = no clear call, values can overlap the other calls; inactive = mostly above about 0.92. This is one part of the list.

Assay: chemical genetic growth profiling, strain panel (AID 1159580);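 also: tested at 20 µM; growth read once vehicle control cultures reached saturation at 30 °C; 1 = growth at the plate median or of vehicle wells; lower values mean less growth of the strain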
Conditions: S. cerevisiae deletion strains, growth OD

Measured: normalized growth

O=C(O)CCC1NCC2CC1CN1CCCCC21 (configuration not stated)
inactive: locus YAL013W, strain DEP1, active compounds read low 1 | locus YAL021C, strain ccr4, active compounds read low 0.97 | locus YAL026C, strain drs2, active compounds read low 0.974 | locus YAL030W, strain snc1, active compounds read low 0.969 | locus YBL061C, strain skt5, active compounds read low 0.975 | locus YBR009C, strain hhf1, active compounds read low 0.989 | locus YBR021W, strain FUR4, active compounds read low 1.01 | locus YBR023C, strain chs3, active compounds read low 0.983 | locus YBR171W, strain sec66, active compounds read low 0.999 | locus YBR229C, strain ROT2, active compounds read low 1.01 | locus YBR231C, strain swc5, active compounds read low 0.986 | locus YBR279W, strain paf1, active compounds read low 0.977 | locus YCL011C, strain gbp2, active compounds read low 0.975 | locus YCL016C, strain dcc1, active compounds read low 0.98 | locus YCL029C, strain bik1, active compounds read low 0.997 | locus YCL061C, strain MRC1, active compounds read low 0.989 | locus YCL069W, strain vba3, active compounds read low 0.985 | locus YCR088W, strain abp1, active compounds read low 0.982 | locus YDL005C, strain med2, active compounds read low 0.969 | locus YDL035C, strain GPR1, active compounds read low 1.02 | locus YDL040C, strain nat1, active compounds read low 0.982 | locus YDL074C, strain BRE1, active compounds read low 0.999 | locus YDL101C, strain DUN1, active compounds read low 1 | locus YDL134C, strain PPH21, active compounds read low 1 | locus YDL185W, strain tfp1, active compounds read low 0.997 | locus YDL192W, strain arf1, active compounds read low 0.998 | locus YDR001C, strain nth1, active compounds read low 0.967 | locus YDR069C, strain doa4, active compounds read low 0.987 | locus YDR101C, strain arx1, active compounds read low 0.999 | locus YDR137W, strain rgp1, active compounds read low 0.975 | locus YDR150W, strain NUM1, active compounds read low 0.998 | locus YDR159W, strain sac3, active compounds read low 0.978 | locus YDR162C, strain NBP2, active compounds read low 1 | locus YDR195W, strain ref2 0.975 | locus YDR297W, strain sur2, active compounds read low 0.974 | locus YDR318W, strain mcm21, active compounds read low 1.02 | locus YDR334W, strain swr1, active compounds read low 0.931 | locus YDR335W, strain msn5, active compounds read low 0.969 | locus YDR388W, active compounds read low 0.994 | locus YDR392W, strain spt3, active compounds read low 0.914 | locus YDR502C, strain sam2, active compounds read low 0.988 | locus YEL003W, strain gim4, active compounds read low 0.967 | locus YEL037C, strain rad23, active compounds read low 0.999 | locus YEL061C, strain CIN8 (second series), active compounds read low 0.97 | locus YEL061C, strain CIN8, active compounds read low 1.02 | locus YER015W, strain faa2, active compounds read low 0.966 | locus YER016W, strain bim1, active compounds read low 0.973 | locus YER110C, active compounds read low 0.999 | locus YER111C, strain swi4, active compounds read low 0.98 | locus YER155C, strain BEM2 (second series), active compounds read low 0.999 | locus YER155C, strain BEM2, active compounds read low 1 | locus YER167W, strain BCK2, active compounds read low 1 | locus YFR010W, strain ubp6, active compounds read low 0.974 | locus YGL078C, strain dbp3, active compounds read low 0.982 | locus YGL086W, strain mad1, active compounds read low 1.02 | locus YGL167C, strain pmr1, active compounds read low 0.965 | locus YGL173C, strain kem1, active compounds read low 0.963 | locus YGL227W, strain vid30, active compounds read low 0.986 | locus YGL240W, strain doc1, active compounds read low 0.985 | locus YGL248W, strain PDE1, active compounds read low 1 | locus YGL253W, strain hxk2, active compounds read low 0.978 | locus YGR078C, strain PAC10, active compounds read low 1 | locus YGR135W, strain pre9, active compounds read low 0.98 | locus YGR229C, strain SMI1, active compounds read low 0.983 | locus YGR252W, strain gcn5, active compounds read low 1.06 | locus YHR013C, strain ard1, active compounds read low 0.95 | locus YHR027C, strain rpn1, active compounds read low 0.953 | locus YHR030C, strain SLT2, active compounds read low 1.01 and 1.03 | locus YHR079C, strain IRE1 (second series), active compounds read low 1 | locus YHR079C, strain IRE1, active compounds read low 1.01 | locus YHR094C, strain hxt1, active compounds read low 0.999 | locus YHR129C, strain ARP1, active compounds read low 1.01 | locus YHR142W, strain chs7, active compounds read low 0.938 | locus YHR200W, strain rpn10, active compounds read low 1 | locus YIL066C, strain RNR3, active compounds read low 1.02 | locus YIL073C, strain SPO22, active compounds read low 1.03 | locus YIL125W, strain kgd1, active compounds read low 0.993 | locus YIR030C, strain dcg1, active compounds read low 0.986 | locus YJL092W, strain hpr5, active compounds read low 0.979 | locus YJL095W, strain BCK1 (second series), active compounds read low 0.976 | locus YJL095W, strain BCK1, active compounds read low 1 | locus YJL115W, strain asf1, active compounds read low 0.958 | locus YJL129C, strain trk1, active compounds read low 0.952 | locus YJL134W, strain LCB3, active compounds read low 0.999 | locus YJL154C, strain vps35, active compounds read low 0.967 | locus YJL164C, strain tpk1, active compounds read low 0.976 | locus YJL166W, strain qcr8, active compounds read low 0.975 | locus YJL168C, strain set2, active compounds read low 0.995 | locus YJL187C, strain SWE1 (second series), active compounds read low 1.01 | locus YJL187C, strain SWE1, active compounds read low 0.974 | locus YJR043C, strain POL32, active compounds read low 1.03 | locus YJR066W, strain TOR1, active compounds read low 0.98
